# Reference: article PMC8384837, “Expanding the binding specificity for RNA recognition by a PUF domain”
# How the values were obtained:
# Assay in all cases: yeast three-hybrid, YBZ-1, SC-Leu-His + 0.5 mM 3-AT, 4 days
# Details in all cases: tags: N-Gal4 AD-HA kept; label: inside an RPR1-promoter hybrid RNA with tandem MS2 sites; ssRNA
# [1] = biological target: PUM1 PUF domain R1-TVR (Homo sapiens, UniProt Q14671 828-1176, S863T;R864V;Q867R)
# Method in brief: (§1)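 Each repeat of the Pumilio-1 PUF domain was randomized at its three base-contacting residues, and these libraries were co-expressed from a centromeric plasmid with matching RNA elements in strain YBZ-1. After four days on SC-Leu (input) or SC-Leu-His + 0.5 mM 3-AT (selection), the repeat regions were PCR-amplified and Illumina-sequenced. The interaction score compares variant frequency between input and selection as a log change, computed in log2 with a pseudocount of 1 for absent variants.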
# [2] = biological target: PUM1 PUF domain R5-RNE (Homo sapiens, UniProt Q14671 828-1176, C1007R;R1008N;Q1011E)
# Method in brief: as §1
# [3] = biological target: PUM1 PUF domain R8-RWG (Homo sapiens, UniProt Q14671 828-1176, N1122R;Y1123W;Q1126G)
# Method in brief: as §1
# [4] = biological target: PUM1 PUF domain R8-CHP (Homo sapiens, UniProt Q14671 828-1176, N1122C;Y1123H;Q1126P)
# Method in brief: as §1
# [5] = biological target: PUM1 PUF domain R4-ERC (Homo sapiens, UniProt Q14671 828-1176, N971E;H972R;Q975C)
# Method in brief: as §1
# [6] = biological target: PUM1 PUF domain R3-CPG (Homo sapiens, UniProt Q14671 828-1176, R936P;Q939G)
# Method in brief: as §1
# [7] = biological target: PUM1 PUF domain R8-RQR (Homo sapiens, UniProt Q14671 828-1176, N1122R;Y1123Q;Q1126R)
# Method in brief: as §1
# [8] = biological target: PUM1 PUF domain R1-KFR (Homo sapiens, UniProt Q14671 828-1176, S863K;R864F;Q867R)
# Method in brief: as §1
# [9] = biological target: PUM1 PUF domain R7-QTR (Homo sapiens, UniProt Q14671 828-1176, S1079Q;N1080T;E1083R)
# Method in brief: as §1
sequence,measurement,setting,value
GGCUAGAACUAGUGGAUCCCCCGGCGCCCGGCGGCUCGAGCCCGGGUAAGUGUAAAUCGUCUGCAUGCCGCCGGGCGCCAUGCCUGCAGGUCGACUCUAGAAAACAUG,binding signal,[1],3.55 log2 enrichment (interaction score)
GGCUAGAACUAGUGGAUCCCCCGGCGCCCGGCGGCUCGAGCCCGGGUAAGUGUCAAUAGUCUGCAUGCCGCCGGGCGCCAUGCCUGCAGGUCGACUCUAGAAAACAUG,binding signal,[2],2.14 log2 enrichment (interaction score)
GGCUAGAACUAGUGGAUCCCCCGGCGCCCGGCGGCUCGAGCCCGGGUAAGUGUUAAUAGUCUGCAUGCCGCCGGGCGCCAUGCCUGCAGGUCGACUCUAGAAAACAUG,binding signal,[2],3.73 log2 enrichment (interaction score)
GGCUAGAACUAGUGGAUCCCCCGGCGCCCGGCGGCUCGAGCCCGGGUAAGUGUAAAUAGUCUGCAUGCCGCCGGGCGCCAUGCCUGCAGGUCGACUCUAGAAAACAUG,binding signal,[3],5.92 log2 enrichment (interaction score)
same,binding signal,[4],0.7 log2 enrichment (interaction score)
same,binding signal,[5],4.37 log2 enrichment (interaction score)
same,binding signal,[6],2.95 log2 enrichment (interaction score)
same,binding signal,[7],0.6 log2 enrichment (interaction score)
GGCUAGAACUAGUGGAUCCCCCGGCGCCCGGCGGCUCGAGCCCGGGUAAGCGUAAAUAGUCUGCAUGCCGCCGGGCGCCAUGCCUGCAGGUCGACUCUAGAAAACAUG,binding signal,[3],6.94 log2 enrichment (interaction score)
same,binding signal,[4],2.6 log2 enrichment (interaction score)
same,binding signal,[7],3.05 log2 enrichment (interaction score)
GGCUAGAACUAGUGGAUCCCCCGGCGCCCGGCGGCUCGAGCCCGGGUAAGUGUAAAUUGUCUGCAUGCCGCCGGGCGCCAUGCCUGCAGGUCGACUCUAGAAAACAUG,binding signal,[8],3.96 log2 enrichment (interaction score)
GGCUAGAACUAGUGGAUCCCCCGGCGCCCGGCGGCUCGAGCCCGGGUAAGUGUACAUAGUCUGCAUGCCGCCGGGCGCCAUGCCUGCAGGUCGACUCUAGAAAACAUG,binding signal,[5],0.16 log2 enrichment (interaction score)
GGCUAGAACUAGUGGAUCCCCCGGCGCCCGGCGGCUCGAGCCCGGGUAAGUUUAAAUAGUCUGCAUGCCGCCGGGCGCCAUGCCUGCAGGUCGACUCUAGAAAACAUG,binding signal,[9],2.39 log2 enrichment (interaction score)
